From PubChem BioAssay (NCI)
This is part of a sample that, as a whole, favours compounds with a hit. Of some 83,000 tested, about 20% had one in any assay.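 In brief: 96-well plates, 48 h treatment, single concentration, percent growth endpoint.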 A number with no mark means an inactive call. Calls of active or inactive are those of the source. Rule for the calls: active = growth percent below 10; inactive = the rest.

Experiments:
Assay in all cases: NCI-60 one-dose screen, 48 h (100 = growth as untreated, 0 = no growth, -100 = all killed)
Conditions in all cases: 10 µM unless noted
NCI-H23 lung = system: NCI-H23 lung
NCI-H226 lung = system: NCI-H226 lung
NCI-H322M lung = system: NCI-H322M lung
HOP-62 NSCLC = system: HOP-62 NSCLC
NCI-H460 lung = system: NCI-H460 lung
HOP-92 NSCLC = system: HOP-92 NSCLC
NCI-H522 lung = system: NCI-H522 lung
A549/ATCC NSCLC = system: A549/ATCC NSCLC
786-0 renal = system: 786-0 renal
COLO 205 colon = system: COLO 205 colon
DU-145 prostate = system: DU-145 prostate
MALME-3M melanoma = system: MALME-3M melanoma
MDA-MB-231 breast = system: MDA-MB-231 breast
RXF 393 renal = system: RXF 393 renal
SF-268 CNS = system: SF-268 CNS
SF-295 CNS = system: SF-295 CNS
SF-539 CNS = system: SF-539 CNS
UACC-257 melanoma = system: UACC-257 melanoma
M14 melanoma = system: M14 melanoma

Q: For `FC(F)(F)c1cn(CCN2CCOCC2)c2ncnc(Cl)c12`, which growth (NCI-H23 lung) is on record?
A: 66.1%

Q: What about the growth (NCI-H226 lung) of the same compound?
A: 101%

Q: And the growth (NCI-H322M lung)?
A: 87.4%

Q: What about the growth (HOP-62 NSCLC) of the same compound?
A: 55.9%

Q: And the growth (NCI-H460 lung)?
A: 84.3%

Q: And the growth (HOP-92 NSCLC)?
A: -62.3% (active)

Q: And the growth (NCI-H522 lung)?
A: 20.5%

Q: What about the growth (A549/ATCC NSCLC) of the same compound?
A: 94.5%

Q: And the growth (786-0 renal)?
A: 113%

Q: What about the growth (COLO 205 colon) of the same compound?
A: 76.5%

Q: And the growth (DU-145 prostate)?
A: 57.8%

Q: And the growth (MALME-3M melanoma)?
A: 111%

Q: And the growth (MDA-MB-231 breast)?
A: 63.8%

Q: What about the growth (RXF 393 renal) of the same compound?
A: 82.9%

Q: And the growth (SF-268 CNS)?
A: 67.5%

Q: And the growth (SF-295 CNS)?
A: 96.5%

Q: And the growth (SF-539 CNS)?
A: 87%

Q: What about the growth (UACC-257 melanoma) of the same compound?
A: 84%

Q: And the growth (M14 melanoma)?
A: 38%

Q: With `CC[C@H]1[C@@H]2C=C[C@@H]3[C@H]4C/C=C\C(=O)NCCC[C@@H]5NC(=O)/C(=C(O)/C=C/[C@@H]4C[C@@H]3[C@H]2C[C@H]1C)C5=O` as the compound, how does the growth (NCI-H23 lung) read?
A: 51%

Q: And the growth (NCI-H226 lung)?
A: 1.14% (active)

Q: What about the growth (NCI-H322M lung) of the same compound?
A: 35.7%

Q: What about the growth (HOP-62 NSCLC) of the same compound?
A: -49.9% (active)

Q: And the growth (NCI-H460 lung)?
A: -51.2% (active)

Q: What about the growth (HOP-92 NSCLC) of the same compound?
A: -20.4% (active)

Q: And the growth (NCI-H522 lung)?
A: 67.7%

Q: What about the growth (A549/ATCC NSCLC) of the same compound?
A: 36.8%

Q: What about the growth (786-0 renal) of the same compound?
A: -80.9% (active)

Q: And the growth (COLO 205 colon)?
A: 66%

Q: What about the growth (DU-145 prostate) of the same compound?
A: -94% (active)

Q: And the growth (MALME-3M melanoma)?
A: -6.22% (active)

Q: And the growth (MDA-MB-231 breast)?
A: -2.91% (active)

Q: And the growth (RXF 393 renal)?
A: -86.1% (active)

Q: What about the growth (SF-268 CNS) of the same compound?
A: -55.5% (active)

Q: What about the growth (SF-295 CNS) of the same compound?
A: -53.2% (active)

Q: And the growth (SF-539 CNS)?
A: -20.8% (active)

Q: And the growth (UACC-257 melanoma)?
A: 23.4%

Q: What about the growth (M14 melanoma) of the same compound?
A: -10.9% (active)

Q: Which growth (NCI-H23 lung) does the source give for `Nc1nc(Nc2ccc(OCc3cccc(F)c3)cc2)c2c(n1)[nH]c1ccc(O)cc12` here?
A: 6.71% (active)

Q: What about the growth (NCI-H226 lung) of the same compound?
A: -56.2% (active)

Q: What about the growth (NCI-H322M lung) of the same compound?
A: 3.43% (active)

Q: What about the growth (HOP-62 NSCLC) of the same compound?
A: -17% (active)

Q: What about the growth (NCI-H460 lung) of the same compound?
A: -49.2% (active)

Q: And the growth (HOP-92 NSCLC)?
A: -31.3% (active)

Q: And the growth (NCI-H522 lung)?
A: -76.2% (active)

Q: And the growth (A549/ATCC NSCLC)?
A: -27.1% (active)

Q: What about the growth (786-0 renal) of the same compound?
A: -96.6% (active)

Q: And the growth (COLO 205 colon)?
A: -77.5% (active)

Q: What about the growth (DU-145 prostate) of the same compound?
A: 10.4%

Q: What about the growth (MALME-3M melanoma) of the same compound?
A: -69.5% (active)

Q: What about the growth (MDA-MB-231 breast) of the same compound?
A: -67.9% (active)

Q: What about the growth (RXF 393 renal) of the same compound?
A: -76% (active)

Q: What about the growth (SF-268 CNS) of the same compound?
A: -14.7% (active)

Q: What about the growth (SF-295 CNS) of the same compound?
A: -69.2% (active)

Q: And the growth (SF-539 CNS)?
A: -84% (active)

Q: What about the growth (UACC-257 melanoma) of the same compound?
A: -31.2% (active)

Q: What about the growth (M14 melanoma) of the same compound?
A: -83% (active)

Q: For `COc1ccc(SC2c3ccc(O)cc3Oc3nc(N)c(C#N)c(N)c32)cc1` (stereo unspecified), which growth (NCI-H23 lung) is on record?
A: 93.3%

Q: What about the growth (NCI-H226 lung) of the same compound?
A: 117%

Q: What about the growth (NCI-H322M lung) of the same compound?
A: 79.2%

Q: And the growth (HOP-62 NSCLC)?
A: 64.4%

Q: What about the growth (NCI-H460 lung) of the same compound?
A: 79.3%

Q: And the growth (HOP-92 NSCLC)?
A: 112%

Q: And the growth (NCI-H522 lung)?
A: 86.3%

Q: What about the growth (A549/ATCC NSCLC) of the same compound?
A: 84.6%

Q: And the growth (786-0 renal)?
A: 81.6%

Q: And the growth (COLO 205 colon)?
A: 115%

Q: And the growth (DU-145 prostate)?
A: 93.1%

Q: What about the growth (MALME-3M melanoma) of the same compound?
A: 99.3%

Q: What about the growth (MDA-MB-231 breast) of the same compound?
A: 101%

Q: And the growth (RXF 393 renal)?
A: 122%

Q: And the growth (SF-268 CNS)?
A: 57.3%

Q: And the growth (SF-295 CNS)?
A: 76.8%

Q: What about the growth (SF-539 CNS) of the same compound?
A: 52.1%

Q: What about the growth (UACC-257 melanoma) of the same compound?
A: 106%

Q: And the growth (M14 melanoma)?
A: 105%
